Assay results as given in PubChem BioAssay (NCATS).
Results filed as inconclusive are left out. Entries that show only a call come without a potency. Calls of active or inactive are those of the source. Unless noted, the call rests on the fitted dose curve; in most records, active means well fitted curve in the direction sought with a large enough effect; inconclusive means small, poorly fitted or top-dose-only effect, or another doubt; inactive means no such curve, though single readings can be large; an effect the other way counts as inactive or inconclusive.

How the values were obtained:
[1] = qHTS Assay for Identification of Small Molecule Agonists for Thrombopoietin (TPO) Signaling Pathway (AID 917); settings: TPO signaling pathway reporter cells, agonist qHTS, stimulated with TPO at its EC50; series mostly up to 38.5 µM
In short: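 Reporter: GpIIb promoter–luciferase in murine Ba/F3 expressing human TPO receptor. Pre-starved of IL-3 overnight; compounds with 26 pM TPO, 24 hrs, 37 C/5% CO2; luminescence read.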

[2] = biological target: Rap guanine nucleotide exchange factor 3 (Homo sapiens) (UniProt O95398); assay: Confirmatory qHTS for agonist of cAMP-regulated guanine nucleotide exchange factor 3 (EPAC1) (AID 1645881); settings: EPAC1 Rap1B BODIPY-GDP exchange fluorescence, 100% = cAMP control response; series mostly up to 154 µM;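 further: EPAC1 catalysed release of BODIPY-GDP from Rap1B seen as fluorescence loss; nearly all actives have a fitted effect of over 75% in size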
Chain of Rap guanine nucleotide exchange factor 3 (Homo sapiens) (O95398 whole entry, looked up): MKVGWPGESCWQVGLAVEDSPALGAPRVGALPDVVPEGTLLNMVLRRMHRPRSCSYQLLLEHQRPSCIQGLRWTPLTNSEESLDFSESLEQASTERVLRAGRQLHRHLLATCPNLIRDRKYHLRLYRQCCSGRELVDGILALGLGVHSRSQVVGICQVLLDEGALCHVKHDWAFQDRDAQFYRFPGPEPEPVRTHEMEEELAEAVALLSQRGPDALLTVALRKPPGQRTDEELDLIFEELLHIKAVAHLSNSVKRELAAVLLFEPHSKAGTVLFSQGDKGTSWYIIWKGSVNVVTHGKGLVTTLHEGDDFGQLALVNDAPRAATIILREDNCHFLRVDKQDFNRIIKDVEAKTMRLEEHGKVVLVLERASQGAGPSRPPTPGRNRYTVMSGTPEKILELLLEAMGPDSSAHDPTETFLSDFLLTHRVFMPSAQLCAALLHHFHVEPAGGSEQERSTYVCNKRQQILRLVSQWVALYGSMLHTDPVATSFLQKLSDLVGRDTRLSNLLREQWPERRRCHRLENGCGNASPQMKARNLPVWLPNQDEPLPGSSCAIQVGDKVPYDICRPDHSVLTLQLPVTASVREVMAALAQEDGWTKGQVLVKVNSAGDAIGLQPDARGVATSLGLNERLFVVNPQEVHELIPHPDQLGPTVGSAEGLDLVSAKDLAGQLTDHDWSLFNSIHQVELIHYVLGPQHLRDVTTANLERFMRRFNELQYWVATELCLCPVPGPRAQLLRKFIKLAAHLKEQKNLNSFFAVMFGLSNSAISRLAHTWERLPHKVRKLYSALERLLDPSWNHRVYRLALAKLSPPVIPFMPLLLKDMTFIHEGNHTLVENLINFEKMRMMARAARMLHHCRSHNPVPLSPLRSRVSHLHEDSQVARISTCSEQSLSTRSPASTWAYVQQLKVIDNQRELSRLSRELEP

[3] = biological target: Rap guanine nucleotide exchange factor 4 (Homo sapiens) (UniProt Q8WZA2); assay: Confirmatory qHTS for agonist of cAMP-regulated guanine nucleotide exchange factor 4 (EPAC2) (AID 1645884); settings: EPAC2 GEF activity, Rap1B-BODIPY-GDP fluorescence, percent relative to cAMP agonist control; series mostly up to 154 µM;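 further: nucleotide exchange releases bodipy-GDP from Rap1 and this lowers its fluorescence; nearly all actives have a fitted effect of over 65% in size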
Chain of Rap guanine nucleotide exchange factor 4 (Homo sapiens) (Q8WZA2 whole entry, looked up): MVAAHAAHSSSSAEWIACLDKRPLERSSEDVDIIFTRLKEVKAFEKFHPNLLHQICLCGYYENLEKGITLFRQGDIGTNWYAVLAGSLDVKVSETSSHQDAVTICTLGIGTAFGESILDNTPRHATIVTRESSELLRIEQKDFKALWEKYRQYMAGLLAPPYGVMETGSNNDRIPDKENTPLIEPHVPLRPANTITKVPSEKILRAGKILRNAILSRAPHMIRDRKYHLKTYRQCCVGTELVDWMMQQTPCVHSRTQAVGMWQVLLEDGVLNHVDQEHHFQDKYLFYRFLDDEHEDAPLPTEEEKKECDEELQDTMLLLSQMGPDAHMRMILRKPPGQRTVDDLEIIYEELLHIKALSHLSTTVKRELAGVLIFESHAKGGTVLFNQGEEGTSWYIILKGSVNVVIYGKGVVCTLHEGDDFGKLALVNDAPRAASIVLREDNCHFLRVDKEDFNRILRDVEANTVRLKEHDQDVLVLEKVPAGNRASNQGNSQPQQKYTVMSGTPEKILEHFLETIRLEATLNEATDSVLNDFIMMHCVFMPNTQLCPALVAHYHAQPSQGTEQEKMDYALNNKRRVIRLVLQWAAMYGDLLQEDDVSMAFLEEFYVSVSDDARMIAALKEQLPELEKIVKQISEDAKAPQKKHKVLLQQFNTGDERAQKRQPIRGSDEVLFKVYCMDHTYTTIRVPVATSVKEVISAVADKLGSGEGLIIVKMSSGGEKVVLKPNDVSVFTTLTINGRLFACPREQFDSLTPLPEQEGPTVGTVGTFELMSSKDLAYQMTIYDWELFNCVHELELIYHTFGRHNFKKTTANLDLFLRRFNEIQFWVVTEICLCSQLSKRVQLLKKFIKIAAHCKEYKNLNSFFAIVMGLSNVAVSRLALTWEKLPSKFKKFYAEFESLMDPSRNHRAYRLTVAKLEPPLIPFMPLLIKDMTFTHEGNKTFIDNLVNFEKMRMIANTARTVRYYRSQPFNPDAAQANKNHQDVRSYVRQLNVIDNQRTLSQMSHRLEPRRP

[4] = qHTS Assay for Identification of Small Molecule Antagonists for Thrombopoietin (TPO) Signaling Pathway (AID 918); settings: TPO-dependent cell signaling reporter, antagonist mode; further: potency means the concentration at half of the fitted maximal effect; nearly all actives have a fitted effect of over 60% in size
In short: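 Ba/F3 (murine, hTPO-R, GPIIb-luc reporter); overnight IL-3 withdrawal; cpd + TPO 26 pM final (EC50); 24 h 37 C/5% CO2; Steadylite luminescence after 10 min RT.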

[5] = Cytotoxicity counterscreen for NFkB agonists and antagonists (AID 624476); settings: NFkB reporter cell line viability counterscreen; series mostly up to 46.1 µM;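 further: cells exposed to compound for 48 hours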
[6] = qHTS Assay for Identification of Small Molecule Agonists for NFkB Signaling Pathway. (AID 624478); settings: NFkB pathway reporter cell assay, agonist mode, cells co-stimulated with 10 pM TNF alpha; series mostly up to 46.1 µM;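 further: compounds tested together with TNF alpha at its EC50 of 10 pM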
In short: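 ME-180 cervical carcinoma, stable NFkB-RE beta-lactamase reporter; 1000 cells/well, overnight attachment; cpd + TNF alpha 10 pM final, 5 h 37 C; LiveBLAzer 2 h RT; FRET 460/530 nm, ex 405 nm.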

[7] = qHTS Assay for Identification of Small Molecule Antagonists for NFkB Signaling Pathway. (AID 624479; calls by dose curve); settings: NFkB pathway reporter cell assay, antagonist mode; series mostly up to 38.3 µM
[8] = Cell Proliferation Assay against the TMD8 Cell Line (AID 651645); settings: TMD8 DLBCL cell line proliferation/viability; at 46.1 µM (top of the series);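 further: cells exposed to compound for 48 h before reading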
In short: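 Viability by CellTiter-Glo after 48 h compound exposure of 500 log-phase TMD8 cells per well (RPMI, 5% FBS). Percent activity scaled between DMSO (100%) and 9.2 uM final bortezomib (0%).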

[9] = Cell Proliferation Assay against the HBL1 Cell Line (AID 651646); settings: HBL1 DLBCL cells; at 46.1 µM (top of the series);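 further: cells exposed to compound for 48 h before reading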
In short: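 Luminescent ATP read-out (CellTiter-Glo) after 48 h compound exposure of HBL1 cells at 37 °C; percent activity was scaled between DMSO as 100% and 9.2 uM bortezomib (final) as 0%.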

[10] = Cell Proliferation Assay against the TMD8 Cell Line (Caspase readout at 16 hrs) (AID 651712); settings: TMD8 lymphoma cells, caspase activation luminescence; further: potency means the concentration at half of the fitted maximal effect
In short: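 Apoptotic response of TMD8 cells was judged from caspase 3/7 activation following a 16 hour compound incubation at 37 °C. Luminescent signal was converted to percent activity, with DMSO set as 0% and 9.2 uM final bortezomib as 100%.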

[11] = Cell Proliferation Assay against the TMD8 Cell Line (Caspase readout at 8 hrs) (AID 651713); settings: TMD8 lymphoma cells, caspase activation luminescence; further: potency means the concentration at half of the fitted maximal effect
In short: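 Seed log-phase TMD8 cells, add compound by pin tool, incubate 8 h at 37C under 5% CO2, equilibrate to room temperature, add Caspase-Glo, wait 15 min, read luminescence; percent activity uses DMSO and 9.2 uM bortezomib controls.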

[12] = biological target: Tyrosine-protein kinase Yes (Homo sapiens) (UniProt P07947); assay: qHTS for small molecule inhibitors of Yes1 kinase: Primary Screen (AID 686947); settings: Yes1 kinase biochemical qHTS inhibition; series mostly up to 76.9 µM; further: nearly all actives have a fitted effect of over 60% in size
Chain of Tyrosine-protein kinase Yes (Homo sapiens) (P07947 whole entry, looked up): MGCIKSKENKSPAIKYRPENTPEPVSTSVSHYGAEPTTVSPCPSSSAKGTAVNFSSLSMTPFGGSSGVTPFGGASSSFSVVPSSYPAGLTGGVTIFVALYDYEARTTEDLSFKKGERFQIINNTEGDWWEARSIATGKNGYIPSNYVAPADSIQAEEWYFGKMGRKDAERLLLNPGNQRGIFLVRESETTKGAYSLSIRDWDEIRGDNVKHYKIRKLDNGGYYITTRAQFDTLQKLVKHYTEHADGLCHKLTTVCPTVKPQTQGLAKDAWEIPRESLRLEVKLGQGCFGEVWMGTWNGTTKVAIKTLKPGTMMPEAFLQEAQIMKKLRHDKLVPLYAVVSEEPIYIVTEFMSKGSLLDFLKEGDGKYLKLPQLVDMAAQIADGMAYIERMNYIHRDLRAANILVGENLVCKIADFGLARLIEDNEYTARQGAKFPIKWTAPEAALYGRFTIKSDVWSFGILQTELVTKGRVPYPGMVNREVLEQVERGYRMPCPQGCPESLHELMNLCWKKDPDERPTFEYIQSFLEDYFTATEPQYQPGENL
In short: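 Yes1 (4 nM) preincubated 20 min with compound, then 60 min room-temperature reaction with 0.1 mM ATP and 0.3 mg/mL poly(E4Y) in pH 7.5 Tris, 10 mM MgCl2. ADP measured by ADP-Glo luminescence, normalised to enzyme/no-enzyme controls.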

[13] = qHTS for small molecule inhibitors of Yes1 kinase: Counter Assay (AID 686950); settings: series mostly up to 76.9 µM;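 further: no kinase present so only ADP-Glo detection of a fixed ADP amount is tested; luminescence from ADP-Glo reporting ADP in a fixed ATP and ADP mixture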
In short: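 Luminescence read-out from ADP-Glo quantifies a fixed ADP amount (0.02 mM ADP with 0.08 mM ATP) after 60 min at room temperature; signal is normalized between DMSO wells with ATP/ADP and with 0.1 mM ATP alone.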

[14] = qHTS profiling for inhibitors of Plasmodium falciparum (3D7) proliferation (AID 743322);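 further: infected erythrocytes exposed to compound for 72 h before lysis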; settings: P. falciparum 3D7 proliferation; at 28.7 µM (top of the series)
In short: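 Erythrocytes infected with P. falciparum (0.3% parasitemia, 2.5% hematocrit) incubated with compounds 72 h at 37 C, 5% CO2. Lysis with saponin/Triton buffer containing SYBR Green I, overnight at room temperature in the dark; DNA fluorescence (485/535 nm) normalised to 0.29 uM artemisinin and DMSO.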

[15] = qHTS profiling for inhibitors of Plasmodium falciparum (DD2) proliferation (AID 743323; call rule not given here); settings: lower = more inhibition; at 28.7 µM (top of the series)
In short: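 Parasite proliferation measured via DNA-dye fluorescence, as uninfected erythrocytes lack DNA. Cultures at 0.3% parasitemia and 2.5% hematocrit incubated 72 h with compound; signal scaled between vehicle and 0.29 uM artemisinin wells.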

[16] = biological target: Muscarinic acetylcholine receptor M1 (Rattus norvegicus) (UniProt P08482); assay: qHTS Assay for Antagonists of Acetylcholine Muscarinic M1 Receptor: Kinetic Measurement of Intracellular Calcium Response (AID 943); settings: M1-expressing cells, kinetic intracellular calcium fluorescence; series mostly up to 35.3 µM; further: potency means the concentration at half of the fitted maximal effect; nearly all actives have a fitted effect of over 75% in size
Chain of Muscarinic acetylcholine receptor M1 (Rattus norvegicus) (P08482 whole entry, looked up): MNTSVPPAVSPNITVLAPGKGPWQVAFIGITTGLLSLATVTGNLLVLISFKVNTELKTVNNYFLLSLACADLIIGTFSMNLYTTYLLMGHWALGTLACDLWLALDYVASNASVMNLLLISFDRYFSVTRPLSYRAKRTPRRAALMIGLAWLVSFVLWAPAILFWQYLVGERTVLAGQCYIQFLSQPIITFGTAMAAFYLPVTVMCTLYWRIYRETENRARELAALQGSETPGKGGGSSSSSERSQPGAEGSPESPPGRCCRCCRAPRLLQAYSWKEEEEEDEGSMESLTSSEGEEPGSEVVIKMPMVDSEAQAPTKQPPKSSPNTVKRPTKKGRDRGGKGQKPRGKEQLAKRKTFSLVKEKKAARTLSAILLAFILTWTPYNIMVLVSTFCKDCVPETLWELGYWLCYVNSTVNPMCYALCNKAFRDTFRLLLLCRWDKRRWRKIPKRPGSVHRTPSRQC
In short: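 Rat M1-CHO cells, 2000/well, overnight → Fluo-4 no-wash dye with probenecid, 1 h 37C → compound 10 min, room temp → basal read 6 s → carbachol EC80 (100 nM) → 4 min kinetic read; peak/basal.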

**Q.** Which results are given for `COc1ccccc1N1CCN(C[C@@H](O)COc2cccc3ccccc23)CC1`?
**A.** Potency [1]: inactive; outcome [2]: inactive; outcome [3]: inactive

**Q.** What does the source list for `CC#C[C@]1(O)CC[C@H]2[C@@H]3CCC4=CC(=O)CCC4=C3[C@H](c3ccc(N(C)C)cc3)C[C@@]21C`?
**A.** Potency [4]: 5.01 µM (active); outcome [5]: inactive; outcome [6]: inactive; outcome [7]: inactive; viability (% of control) [8]: 2.64%; viability, percent of control [9]: 10.1%; Potency [10]: 26.4 µM (active); Potency [11]: 23.5 µM (active); Potency [12]: inactive; outcome [13]: inactive; remaining parasite growth % (stronger effect = lower value) [14]: 20.9%; activity, percent of control [15]: 17.2%

**Q.** Which Potency [16] does the source give for `Cc1ccc(/C(=C/CN2CCCC2)c2ccccn2)cc1` here?
**A.** The Potency was 1.26 µM (active).
